VP16 counter: Gal4-VP16 reporter inhibition counter-screen. AID 2546. Potency, µM (titrated, usually from 53.6 µM), for the others: at the top dose activity, negative = inhibition, actives largely listed as inhibitors. Drosophila S2 Gal4-VP16 UAS-luciferase, luminescence, 20 h. actives 3.5% (n = 310,000);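 further: Gal4-VP16 expression switched on by copper sulfate through the metallothionein promoter; nearly all actives have a fitted effect of over 50% in size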
ALDH1A1 inh: inhibitors of human aldehyde dehydrogenase 1A1. actives 7.3% (n = 220,000). P00352. Purified ALDH1A1, NADH fluorescence, propionaldehyde substrate. Potency, µM (highest dose often 75.3 µM), without a hit: top-dose activity, negative = inhibition, hits mostly inhibitors. AID 1030; active means well fitted inhibition curve with a large enough effect, not every such curve was filed as active; inconclusive means small, poorly fitted or top-dose-only effect, or another doubt; inactive means no such curve, though single readings can be large or run the other way;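 further: plate controls were no enzyme wells and a reference inhibitor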
RORg inh: blocks mouse ROR gamma transcriptional activity; AID 2551; Drosophila S2 Gal4-RORgamma UAS-luciferase reporter, 20 h; P51450; actives 5.4% (n = 310,000); Potency, µM (highest dose often 53.6 µM), for inactives: top-dose activity change, negative = inhibition, usual class: inhibitors; further: nearly all actives have a fitted effect of over 60% in size
Target sequence (P51450 whole entry, looked up, the tested form may be a part): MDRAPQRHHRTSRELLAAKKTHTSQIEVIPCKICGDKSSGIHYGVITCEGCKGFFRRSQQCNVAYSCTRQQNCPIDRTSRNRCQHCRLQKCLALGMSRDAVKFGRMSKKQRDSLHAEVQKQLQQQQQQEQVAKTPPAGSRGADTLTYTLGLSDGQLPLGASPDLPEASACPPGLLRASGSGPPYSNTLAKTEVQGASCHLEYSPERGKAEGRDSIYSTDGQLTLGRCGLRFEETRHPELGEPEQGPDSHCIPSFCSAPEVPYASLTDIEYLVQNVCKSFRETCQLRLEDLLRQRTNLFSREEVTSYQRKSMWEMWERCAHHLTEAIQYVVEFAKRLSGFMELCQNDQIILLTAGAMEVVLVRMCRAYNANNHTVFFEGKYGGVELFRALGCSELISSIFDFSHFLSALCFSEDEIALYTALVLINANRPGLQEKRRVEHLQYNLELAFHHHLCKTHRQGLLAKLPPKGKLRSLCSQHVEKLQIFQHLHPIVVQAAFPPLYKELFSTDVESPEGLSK
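In this cell-based reporter format, copper sulfate (700 uM final) drives Gal4–ROR gamma fusion expression from a metallothionein promoter in Drosophila Schneider cells; compounds preincubated 1 hr, reporter read after 20 hr at ambient temperature.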
PLK1 PBD block: inhibitors of human PLK1 polo-box domain binding; Potency, µM, without a hit: max response, negative = inhibition, most hits filed as inhibitors; AID 720504; P53350; actives 2.8% (n = 360,000); Plk1 PBD binding of FITC phosphopeptide, fluorescence polarization; further: series mostly up to about 57 µM; nearly all actives have a fitted effect of over 65% in size
Sfp inh: blocks B. subtilis Sfp PPTase activity; Potency, µM, without a hit: largest response in the series, negative = inhibition, hits mostly inhibitors; actives 3.5% (n = 310,000); Biochemical Sfp PPTase activity, qHTS; Q9F4F7;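 further: the enzyme is Sfp with the accession as filed and its product quenches rhodamine fluorescence; 0% = enzyme reaction without inhibitor and -100% = no enzyme wells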
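Reaction rates are the 30-min fluorescence difference (ex 525, em 598 nm) in wells containing 15 nM Sfp, 5 uM rhodamine-CoA and 12.5 uM BHQ-2-YbbR at pH 7.6 with 10 mM MgCl2.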
* = called active by the depositor; ? = inconclusive; / = not tested or not shown; [ ] = remark or other dose. Most compounds without a hit are left out; they make up all but 12% or so of the library. Unless noted, the call rests on the fitted dose curve; in most records, active means well fitted curve in the direction sought with a large enough effect; inconclusive means small, poorly fitted or top-dose-only effect, or another doubt; inactive means no such curve, though single readings can be large; an effect the other way counts as inactive or inconclusive. Unless noted, on the % scale 0 is the no-effect control and ±100 the full control effect; potency means the concentration at half of the fitted maximal effect.

SMILES | VP16 counter | ALDH1A1 inh | RORg inh | PLK1 PBD block | Sfp inh
Cc1cc(C)c2[nH]c(=O)c(CN(Cc3ccco3)C(=O)c3cccs3)cc2c1 | 1% | 18µM* | 13% | / | ?
O=C(O)COc1nn(Cc2ccccc2)c2ccccc12 | 5% | / | 17% | / | 13%
O=C1NC[C@H](CCCCN2C[C@H](Cc3ccc(O)cc3)N(CC3CCCCC3)C(=O)C2=O)N(CCc2ccc(O)cc2)C1=O | / | / | / | 7% | /
O=C(c1ccc(Cl)cc1)c1ccc(OCC(=O)N2CCOCC2)cc1 | 11µM* | ? | ? | -10% | -8%
OC(c1cccnc1)c1nc(/C=C/c2ccc(C(F)(F)F)cc2)cs1 (stereo not given) | / | / | / | -11% | /
COC(=O)c1c(NC(=O)c2c(C)noc2C)sc2c1CCCCCC2 | -4% | 9% | -12% | / | 10%
Cc1ccc(S(=O)(=O)Nc2nc3ccc(S(=O)(=O)N4CCCC4)cc3s2)cc1 | 2% | 0.16µM* | -16% | ? | -4%
CN1OC[C@@H]2CN[C@H](c3ccc(-c4cccc(F)c4)cc3)C[C@@H]21 | / | / | / | 0% | /
COc1ccc(CCNC(=S)Nc2ccc(OC)cc2)cc1 | 10µM* | ? | 3.5µM* | 21µM* | 13%
O=C(NC1CCCCC1)c1nc(-c2c(F)cccc2F)oc1-c1ccccc1 | / | / | / | -1% | /
CN(CC(=O)Nc1ccc(Cl)cc1)C(=O)CN1C(=O)C2CCCCC2C1=O (stereo not given) | / | / | / | -13% | /
CC(C)(C)c1ccc(OCCC(=O)Nc2cccc(S(=O)(=O)N3CCCCC3)c2)cc1 | -10% | ? | ? | -1% | 16%
N#Cc1c(-c2ccc(Br)cc2)nc2n(c1=O)CCCS2 | 10% | 35µM* | 11% | -5% | 6%
CCc1nc2c(OCCOc3ccc(F)cc3)cccn2c1N(C=O)Cc1ccccc1 | / | / | / | -6% | /
Cc1csc(NC(=O)CSCC(=O)O)c1-c1nc2ccccc2s1 | 8.9µM* | ? | -42% | ? | ?
CC1(C)Cc2nc3sc4c(SCC(=O)NCc5ccco5)ncnc4c3cc2CO1 | -18% | 8.9µM* | ? | -16% | ?
C#CCN1C(=O)C(O)(CC(=O)/C=C/C=C/c2ccccc2)c2ccccc21 (stereo not given) | 26% | 6.3µM* | -16% | -18% | -29%
COc1ccc(NS(=O)(=O)c2cccc(NC(=O)C3=NN(c4ccccc4)C(=O)CC3)c2)cc1 | 11µM* | / | ? | 5% | 3%
Nc1ncnn1Cc1ccccc1 | / | / | / | 1% | /
O=C(C/C=N/OCc1ccccc1F)c1cnc(-c2ccc(Cl)cc2)s1 | -4% | 22µM* | 17% | -4% | 22%
O=C1C2CC=CCC2C(=O)N1CC(=O)N(Cc1ccccc1)C1CCS(=O)(=O)C1 (stereo not given) | -7% | -1% | -1% | -1% | -8%
CN1C=CC=C/C1=C1\SC(=S)N(CC(=O)O)C1=O | -3% | ? | -15% | -7% | 45µM*
O=C1OCc2cccc([N+](=O)[O-])c21 | 4% | 6% | 33% | -11% | 2%
COc1ccc(S(=O)(=O)N(C)C[C@@H]2Oc3cc(C#CC4CCCCC4)ccc3S(=O)(=O)N([C@@H](C)CO)C[C@@H]2C)cc1 | / | / | / | -21% | /
CCOC(=O)/C(=C/C=C1\Sc2ccccc2N1CC)C(C)=O | -4% | 13µM* | 16% | 73% | -4%
SMILES | VP16 counter | ALDH1A1 inh | RORg inh | PLK1 PBD block | Sfp inh
CC(=O)N1CCN(C(=O)CC2OC(=O)c3ccccc32)CC1 (stereo not given) | ? | 5µM* | -31% | 27µM* | -23%
CCc1nc(SCc2ccc(OCC(C)C)cc2)n[nH]1 | 16µM* | / | ? | -1% | 18%
OCCN(Cc1ccccc1)Cc1cccc(Cl)c1Cl | 0% | ? | 19% | 4% | ?
Fc1ccccc1NC(=S)NCc1ccc(Cl)cc1 | ? | / | 11µM* | -16% | 19%
CCOC(=O)C1=C(CSc2nc(C)cc(C)c2C#N)OC(N)=C(C#N)C1c1ccccc1 (stereo not given) | -11% | 10µM* | -39% | ? | -39%
COc1cccc(CNS(=O)(=O)c2ccc3c(c2)CC(C)N3C(=O)C2CC2)c1 (stereo not given) | ? | / | -36% | -9% | 14%
CCN(Cc1ccccc1)c1ccc(/C=N/NC(=S)NC(C)C)cc1 | 1.3µM* | ? | 1.3µM* | 0% | 18%
O=C(N/N=C/c1ccccn1)c1cc([N+](=O)[O-])cc([N+](=O)[O-])c1 | 4.5µM* | -9% | 3.5µM* | -5% | 5%
CN(C)c1ccc(-c2csc(C(O)c3cccc(Cl)c3)n2)cc1 (stereo not given) | / | / | / | -5% | /
Cn1cccc1C(=O)N1CCC2(CCCN(C(c3ccccc3)c3ccccc3)C2)CC1 | -3% | 1% | 30% | / | 4%
O=c1cc(-c2ccc(O)cc2)oc2cc(OC3OC(CO)C(O)C(O)C3O)c(C3OC(CO)C(O)C(O)C3O)c(O)c12 (stereo not given) | -7% | / | 3% | / | -5%
Nc1ccc(S(=O)(=O)NCc2ccccc2)cc1 | -1% | / | 23% | / | 12%
Cc1cc2nc(/N=C(\N)NC(=O)C(C)C)nc(C)c2cc1C | -1% | / | -33% | 6% | -3%
COc1cc(/C=C2\SC(=S)N(CC(=O)Nc3ccccn3)C2=O)cc(OC)c1OC | -6% | ? | -5% | -2% | -5%
Cc1ccc2cccc(OCC(=O)NCc3ccco3)c2n1 | -15% | -8% | 11% | -10% | 28µM*
Nc1sc2c(c1C(=O)NCCc1ccccc1)CCC2 | -7% | 20µM* | 18% | ? | ?
COc1cc(/C=C(\CC(=O)O)c2nc3ccccc3s2)ccc1OCC(=O)Nc1ccccc1F | / | / | / | -21% | /
COC(=O)c1ccc(Oc2cc(C)nc(Cl)n2)cc1 | 4% | ? | 37% | -9% | 23%
O=C(NCCc1ccccc1)C1CCC(CNS(=O)(=O)c2ccccc2)CC1 (stereo not given) | -11% | / | -17% | -3% | -8%
CC1(C(=O)NS(=O)(=O)c2cccc(C#N)c2)CCN1C(=O)c1ccco1 (stereo not given) | / | / | / | -11% | /
COC(=O)Nc1sc2c(c1C(=O)NC1CC1)CCCCCC2 | 2% | ? | ? | -22% | 32µM*
Cc1cc2n(n1)SC(Nc1cccc3ccccc13)N2 (stereo not given) | 4.5µM* | 13µM* | 2µM* | -19% | -12%
O=C(c1cc([N+](=O)[O-])ccc1N1CCCCC1)N1CCCCC1 | -7% | 20µM* | 16% | -18% | -2%
Cc1ccc2c(c1)c(-c1ccccc1)nc1nnnn12 | 1% | 2% | 4% | 24µM* | 19%
CN(C)CCNc1ncnc2c1ncn2[C@H]1CN(Cc2ccc3c(c2)OCO3)C[C@@H](CO)O1 | / | / | / | -2% | /
Nc1cccc2c(=O)[nH]ccc12 | -5% | / | 1% | / | -21%

Screening data from PubChem BioAssay.
